Results from PubChem BioAssay.

Assay: basal CRE-LacZ reporter activity in PC12 – cell-based, unstimulated, primary screen (AID 1145)
Details: no forskolin, luminescence, 4.5 h, higher = more signal, called active from +8 up or from −8 down

z-score, inactive:
CCOC(=O)[C@H](Cc1ccccc1)NC(=O)CCC1CC(OC(=O)NCc2ccc3c(c2)OCO3)CC2(CCCC(COC(=O)NCCOC)O2)O1 (stereo partly specified) -0.256, CCOC(=O)[C@H](Cc1ccccc1)NC(=O)CCC1CC(OC(=O)NCc2ccc3c(c2)OCO3)CC2(CCCC(COC(=O)NCCCN3CCCC3=O)O2)O1 (stereo partly specified) 1.01, COC(=O)[C@H](C)NC(=O)CCC1CC(OC(=O)NCCc2ccc(F)cc2)CC2(CCCC(COC(=O)NCCOc3ccccc3)O2)O1 (stereo partly specified) -0.0755, O=C1CCCC=C1C(O)C1CCCCC1 (stereo unspecified) 0.198, CCOC(=O)NN=C1C[C@@H](O)[C@@H](O)[C@@H]2[C@@H]3C(=O)N(c4ccc(F)cc4F)C(=O)[C@@H]3CC[C@H]12 -0.296, CC(=O)OC[C@H]1O[C@H](CC=NO[C@@H](C)c2cc(-c3c(C)cc(C)cc3C)no2)C=C[C@@H]1OC(C)=O 0.173, CCOC(=O)CCN1C(=O)[C@H]2[C@H]3[C@H](O)[C@H](O)CC(=NO[C@@H]4O[C@H](CO)[C@@H](O)[C@H](O)[C@H]4O)[C@H]3CC[C@H]2C1=O 0.241, CCOC(=O)[C@H](CC(C)C)NC(=O)CCC1CC(OC(=O)NCCc2ccc(F)cc2)CC2(CCCC(COC(=O)NCc3cccc(C(F)(F)F)c3)O2)O1 (stereo partly specified) -0.437, C[C@H]1CC[C@@H](C(=O)O)N[C@@H]1c1cccc(N2CCCC2=O)c1 -0.437, CC(=O)OC[C@H]1O[C@@H](ON=C2[C@H]3CCn4c(=O)n(-c5ccccc5)c(=O)n4[C@H]3[C@H](O)[C@@H]3O[C@H]23)[C@H](OC(C)=O)[C@@H](OC(C)=O)[C@@H]1OC(C)=O -0.403, CCOC(=O)[C@H](CC(C)C)NC(=O)CCC1CC(OC(=O)NCCc2ccc(F)cc2)CC2(CCCC(COC(=O)NCCCN3CCCC3=O)O2)O1 (stereo partly specified) 0.109, CC(CCC(=O)OC[C@H]1O[C@H](C#Cc2ccccc2)C=C[C@@H]1Oc1ccc(C)cc1)=NOC[C@@H](C)[C@H](OCc1ccccc1)C(C)C -0.399, CCOC(=O)[C@H](Cc1ccccc1)NC(=O)CCC1CC(OC(=O)NCc2cccc3ccccc23)CC2(CCCC(COC(=O)NCCc3ccccc3OC)O2)O1 (stereo partly specified) 0.104, COC(=O)[C@H](C)NC(=O)CCC1CC(OC(=O)NCCc2ccc(F)cc2)CC2(CCCC(COC(=O)NCCc3ccccc3OC)O2)O1 (stereo partly specified) 0.559, CCOC(=O)NN=C1C[C@@H](O)[C@@H](O)[C@@H]2[C@@H]3C(=O)N(C[C@@H]4CCCO4)C(=O)[C@@H]3CC[C@H]12 -0.926, CON=C1c2cc(OC)ccc2O[C@H](c2cccc(OC)c2)[C@H]1O -0.0731, COC(=O)[C@H](C)NC(=O)CCC1CC(OC(=O)NCc2ccc3c(c2)OCO3)CC2(CCCC(COC(=O)NCCC(C)C)O2)O1 (stereo partly specified) -0.706, C[C@H]1C=CCC(=O)OC[C@H](C)C(=O)N2CCC[C@H]2C(=O)OC1 -0.324, CCCNC(=O)OC[C@H]1O[C@H](CCON=C2C[C@@H](O)[C@@H](O)[C@@H]3[C@@H]4C(=O)N(CC)C(=O)[C@@H]4CC[C@@H]23)C=C[C@@H]1Oc1ccc(OC)cc1 0.68, COC(=O)[C@@H]1CC[C@H](C)[C@@H](c2ccc(C)cc2)N1C(=O)c1ccc(C=NO[C@@H](C)c2cc(-c3c(C)cc(C)cc3C)no2)cc1 -0.0591, CC(C)(C)N1C(=O)[C@H]2[C@H]3[C@H](O)[C@H](O)CC(=NNC(=O)OCc4ccccc4)[C@H]3CC[C@H]2C1=O 1.34, CO[C@@H]1COC(=O)CC=C[C@H](C)[C@H](OC)COC(=O)[C@@H]2CCCN2C(=O)CC=C[C@H]1C 0.609, Cc1cc2c(nc1C)CCCCN2CC(O)CN1CCCc2nc(-c3ccc(Br)cc3)ccc21 (stereo unspecified) 0.744, COc1ccc(O[C@H]2C=C[C@@H](C#Cc3ccccc3)O[C@@H]2CO)cc1 0.653, C#CCCCON=C1C[C@@H](O)[C@@H](O)[C@@H]2[C@@H]3C(=O)N(C[C@@H]4CCCO4)C(=O)[C@@H]3CC[C@H]12 -0.564, O=C1[C@H]2[C@H]3[C@H](O)[C@H](O)CC(=NO[C@@H]4O[C@H](CO)[C@@H](O)[C@H](O)[C@H]4O)[C@@H]3CC[C@H]2C(=O)N1c1cccc(Oc2ccccc2)c1 0.967
